From the supplement of paper PMC3334620
The full ranking holds about 33,000 sequences; the median of “E-score (-0.5 to 0.5)” is about -0.016, and the highest 2% start at about 0.32. Shown is part of a subset that was picked to be rich in the highest values.

target: T1, Stp1 (UniProt B3LFK1); test: PBM E-score (8-mer binding enrichment) (E-score (-0.5 to 0.5)); higher = stronger / more preferred TF binding; conditions: protein concentration: 200 nM; construct: GST-full length
T1 sequence: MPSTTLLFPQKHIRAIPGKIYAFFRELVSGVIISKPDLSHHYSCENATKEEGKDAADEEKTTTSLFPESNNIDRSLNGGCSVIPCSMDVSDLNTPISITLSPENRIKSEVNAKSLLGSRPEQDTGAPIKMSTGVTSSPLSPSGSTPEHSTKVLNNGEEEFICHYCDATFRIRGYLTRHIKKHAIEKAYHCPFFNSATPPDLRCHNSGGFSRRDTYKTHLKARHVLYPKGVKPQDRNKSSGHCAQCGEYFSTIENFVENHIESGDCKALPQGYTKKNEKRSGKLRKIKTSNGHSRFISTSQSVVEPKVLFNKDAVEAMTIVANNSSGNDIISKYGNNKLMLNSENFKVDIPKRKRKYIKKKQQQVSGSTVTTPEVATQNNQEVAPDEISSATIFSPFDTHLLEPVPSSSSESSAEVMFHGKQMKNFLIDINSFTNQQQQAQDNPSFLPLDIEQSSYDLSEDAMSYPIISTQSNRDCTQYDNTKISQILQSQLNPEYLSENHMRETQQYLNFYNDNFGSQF
How it was run: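 Yeast transcription factors carrying a GST tag, as full-length proteins or DNA-binding domains, were produced by PURExpress in vitro transcription/translation. About 100-200 nM protein was applied to universal all-10-mer Agilent arrays, double-stranded by primer extension on fresh or once-stripped slides. Bound protein was detected with fluorescent anti-GST, and scans were normalised with masliner. The Universal PBM Analysis Suite gave each ungapped eight-base word, pooled with its reverse complement, an E-score, a modified Wilcoxon-Mann-Whitney statistic.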

Sequence	PBM E-score
TAGCGGCA	0.291
ACGCGGTC	-0.0102
AGCAGGCA	-0.0398
AGCTAACC	-0.159
AAGCCGTC	0.296
CGCCACAG	-0.0135
ACATGTAT	0.0569
CCGCGCTC	0.235
CATTCTCG	0.128
AAGGCAAC	0.274
GCGGCAGA	0.261
CCCGTATA	0.12
AACGGCCG	0.333
CTTATAAA	0.115
GGGCGGCA	0.356
ATGGCGCG	0.196
CTATCTTA	0.0702
CGGCGGTA	0.335
GAACGTAA	0.0655
CGCACGCA	-0.00526
AAAGCAAC	0.0791
CGCACCAA	0.213
ACGTGGCA	0.152
GCTGCTGA	0.189
CATGCACA	0.0872

Sequence	PBM E-score
ATCCGTGA	0.00902
AGAGTACA	0.04
ATCCGTAC	0.28
GATGGCGC	0.145
ACGCCGAC	0.204
GCTTGGAA	-0.00205
ATCAGCAT	0.0572
AAAAGCCT	-0.0406
CCGGCTCG	-0.0179
ACGGCTTC	0.417
GAGGGTAA	-0.0792
ACTGGCAG	0.0412
CACACGGC	0.471
AATACGGT	0.0778
ACGGCGTG	0.455
GGGCTCTA	-0.0132
AACCGCCC	-0.149
GAAGCATA	-0.00057
GGGCACCC	-0.0477
GCGCGGAC	0.256
CCACCTGC	-0.021
GCCGCATA	0.457
ATTTGGAA	0.0474
ACGGCCGG	0.0865
ACTGTGAA	0.0195

Sequence	PBM E-score
TAGCCGGA	-0.0486
CAAACGGA	0.236
ATAAGCCG	0.0578
CAGGGGCA	-0.0911
CACAGCCG	0.327
AACGATTG	0.0458
ATCGTACA	0.0995
ATGGCAGC	0.00395
CATGGTCA	0.103
AGGGCGGC	0.14
ATGTGCCG	0.377
ACAAGTGC	-0.127
GACGCGCC	0.348
CCCAGTCG	-0.267
AAAAGCCC	-0.145
GAGCGGCA	0.44
AAGGGCGC	0.354
CCGTATCG	0.215
AGCCTTGG	-0.138
ACGTGCGC	0.165
CCGCCGCC	0.194
GCCGAGGC	0.357
ATTTATTA	0.324
CCTCTCTC	-0.339
ACCGCGCC	0.3

Sequence	PBM E-score
TGCCAGCA	0.01
CTCAATTC	0.0345
ACGGGGCC	-0.0286
ACAGGGGT	-0.338
ACCAGGGT	-0.398
AGTAGCTA	-0.16
GGCGGGCA	0.0418
CGCCGCAG	0.436
GTTCAAGA	0.0574
AGCTCATC	-0.307
CTTCCGTA	0.163
CAATAACC	0.0421
GATGCAGA	-0.0503
AGCCTTTC	-0.0105
AACCGTGC	0.26
ATGTGGCC	0.0349
AAATGCCG	0.443
CTAACGGC	0.313
AAAGAACA	-0.0165
ACGGCAAC	0.455
AGGCACAG	0.133
CAGGCGCA	-0.031
ATGCCGGC	0.0928
AGTGCCAA	-0.0972
CACGTAGG	-0.104

Sequence	PBM E-score
CTCGCGCC	0.295
AAGCCGAA	0.116
ACCGCTTA	-0.238
CCGGCTCA	0.0597
CACGCGGA	0.294
CGAGGCTC	0.131
CCATGCCG	0.336
TATTAGCA	0.0213
GCGCAAAA	0.227
AGGCGGCA	0.369
TCATGGCA	-0.00249
CGGCAGAA	0.328
CCTGCCCA	-0.259
AAGACGGA	-0.0847
ACCTTTAC	0.0425
ACCGTGCG	0.371
CCGACCAG	-0.144
ATGCCGTA	0.478
GCTTTGGA	0.103
GGCAAAAA	0.388
AGGCAACG	0.0557
ATTGCCGC	0.418
GACGCCGC	0.453
ACGGCTTG	0.335
ACTACGGA	-0.0355

Sequence	PBM E-score
AGATAACT	-0.103
AGCCGTAG	0.392
CAAGCTAC	-0.171
AAGGCACA	0.338
AGAGCCGA	0.225
GCGCGGCC	0.4
GTCGGCAC	0.172
GCTTCGCC	-0.0679
AAGGGCGG	-0.0196
CTCGGCTA	0.0804
AGTCGATG	-0.194
AGTACGGC	0.436
ATACGCCA	0.0267
AGCTTCAC	-0.221
ACGCCGCT	0.423
GGCACCGA	0.356
GGCGCCGA	0.421
AACAGTGT	-0.102
GCCACGCC	0.267
ACAGTCGG	-0.0418
AACAGTAC	0.0276
ACTGCCGG	0.0822
CCCGTAAC	-0.112
CTGCACGA	-0.152
ATGGCAAC	0.289

Sequence	PBM E-score
GCGAGGCA	0.439
GAGACGTA	-0.074
CCGATGCC	0.264
CCCGTGGC	0.046
TGCACCAA	-0.0793
AGAAGGCG	0.2
AGCGCCAA	-0.059
CCCGTGTA	0.0889
CTGGCGCC	0.314
AAGAACCA	-0.0227
GCAGTGCC	0.253
TCGGCACA	0.135
AATCTTCG	0.196
ACGAGCCT	-0.0868
GCCGTGCC	0.487
CCAACAAG	0.00906
AACTTGGA	0.0205
ATAAGGCC	0.0529
AGCCGTGC	0.465
AGTCTGTA	-0.18
AGGCGAAC	0.145
CAGGCGCG	0.113
